D2 PAM-1 = D2 dopamine receptor (human) potentiation. AID 485347. hit rate 0.34% among 340,000. HEK293 T-REx D2, calcium flux, EC20 dopamine potentiation. potentiation, % at 10 µM;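 active = potentiation over 3 SD above the plate norm, cut at about 30% in these data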; note: 0% is about no effect
Target sequence (P14416 whole entry, looked up): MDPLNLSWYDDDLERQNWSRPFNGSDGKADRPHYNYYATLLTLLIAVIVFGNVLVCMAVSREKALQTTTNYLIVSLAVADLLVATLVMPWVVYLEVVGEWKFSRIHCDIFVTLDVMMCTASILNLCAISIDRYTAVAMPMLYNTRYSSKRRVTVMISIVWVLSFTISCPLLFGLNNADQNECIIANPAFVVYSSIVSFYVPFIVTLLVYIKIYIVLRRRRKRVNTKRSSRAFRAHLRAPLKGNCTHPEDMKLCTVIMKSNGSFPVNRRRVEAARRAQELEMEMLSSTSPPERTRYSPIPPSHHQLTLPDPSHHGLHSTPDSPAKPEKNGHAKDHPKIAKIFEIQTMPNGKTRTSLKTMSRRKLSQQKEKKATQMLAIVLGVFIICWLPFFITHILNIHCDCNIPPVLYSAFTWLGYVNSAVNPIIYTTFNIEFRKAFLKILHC
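Primary screen. Calcium kinetics in induced HEK293 T-REx D2 cells: compound pre-addition 180 s, EC20 dopamine, 180 s more.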
D2 ag-1 = human D2 receptor agonism in beta-arrestin assay. P14416. hit rate 0.084% among 360,000. DiscoveRx PathHunter D2 beta-arrestin, luminescence, 90 min; 100% = 57 uM dopamine signal. activation, % (concentration not given with the values); in the data active = activation above about 40%
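Agonist mode: compounds alone added to overnight-plated D2 PathHunter cells for 90 min at 37 C, with 57 uM final dopamine (EC100) defining full response. Beta-arrestin recruitment detected by chemiluminescent reagent, read after 1 h at ambient temperature.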
LDHA inh = LDHA (human) enzyme inhibition; AID 1347041; P00338; purified LDHA, NADH/diaphorase-resazurin fluorescence; active compounds read low; hit rate 0.15% among 480,000; activity change, % (values are at about 110 or 230 µM); in the data active = activity change below about -30%;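 note: plate controls were DMSO wells for no effect and wells without enzyme for full effect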
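Human LDH5 (2 nM) was incubated with 0.06 mM NADH and 0.2 mM pyruvate for 5 min at room temperature in Tris pH 7.4. Remaining NADH was coupled through diaphorase/resazurin, and resorufin fluorescence was read at 0 and 20 min.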
D2 ag-2 = activates the human D2 dopamine receptor; P14416; activation, % at 2 µM; HEK293 T-REx D2 cells, calcium flux agonist mode; hit rate 0.53% among 340,000;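 active = activation over 3 SD above normal in the single-dose calcium agonist read, cut at about 30% in these data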; note: 0% is about no effect
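Tetracycline-induced HEK293 T-REx cells with force-coupled D2 receptor, plated overnight at 30 C, loaded with no-wash calcium dye. After a 10 s baseline, compound was pin-added and calcium flux read kinetically for 180 s; calcium rises flagged agonists.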
D2 antagonist = D2 dopamine receptor (human) antagonism | P14416 | HEK293 TREx D2 cells, calcium flux, dopamine EC80 | inhibition, % at 10 µM | hit rate 2% among 340,000; in the data active = inhibition above about 30%; inactive = below that, where a call was filed; note: 0% is about no effect
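Compounds are added to dye-loaded, induced HEK293 T-REx cells coupled to calcium release via D2; after a 3 min kinetic read an EC80 dopamine stimulus is given and fluorescence is recorded for 3 more min.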
D2 PAM-2 = human D2 receptor positive allosteric modulation | DiscoveRx D2 beta-arrestin cells, luminescence, 90 min; 100% = 57 uM dopamine signal | potentiation, % (concentration not given with the values) | hit rate 0.23% among 360,000; in the data active = potentiation above about 50%
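PathHunter beta-arrestin assay in DiscoveRx D2 cells. Compounds were added with an EC20 of dopamine (50 nM final) for 90 min at 37 deg C. Luminescence was read 1 h after detection reagent, with 57 uM dopamine as the EC100 control.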
* marks the source's active call; other numbers are inactive results; ? = inconclusive; . = no result shown. An excerpt weighted towards active compounds, which were near 2.1% of everything screened.

SMILES	D2 PAM-1	D2 ag-1	LDHA inh	D2 ag-2	D2 antagonist	D2 PAM-2
CC1=C(C)/C(=N\OS(=O)(=O)c2ccc(C)cc2)C=CC1=O	-2	48*	37	.	.	67*
Cc1ccc(S(=O)(=O)Nc2c(C)nc3nc(C)[nH]n3c2=O)c(C)c1	-13	1	-4	1	36*	-5
CCC1CCc2c(sc(NC(=O)/C=C/c3ccc(C(C)(C)C)cc3)c2C#N)C1 (stereo not given)	.	.	-1	.	.	.
Cc1ccc(CN(C)C(=O)COc2ccc3ccc(=O)oc3c2)cc1	.	.	-1	.	.	.
COc1cccc(OCC(=O)Nc2ccc(OC)c(OC)c2)c1	32*	0	-7	-2	-13	-1
O=C(Nc1nc(-c2ccc(Cl)s2)cs1)C1CCN(C(=O)C2CC2)CC1	.	.	0	.	.	.
CC(NC(=O)CN(C)S(=O)(=O)c1ccc2c(c1)c(=O)n(C)c(=O)n2C)c1ccccc1 (stereo not given)	1	-5	1	-1	.	-10
COc1cc(C)c(S(=O)(=O)Nc2ccc(Nc3cc(N4CCCC4)nc(C)n3)cc2)cc1C	.	.	3	.	.	.
O=c1[nH]c2ccc(S(=O)(=O)Nc3c(NC4CCCCC4)c4ccccc4oc3=O)cc2o1	.	.	-11	.	.	.
COc1ccc(OC)c(-c2nc(C(=O)NCCCN3CCOCC3)cc3c2[nH]c2ccccc23)c1	-18	-2	0	0	-7	-79
Cc1ccc2[nH]c3c(c2c1)CN(C)CC3	-30	-3	-2	2	31*	-36
O=c1oc2c(O)cccc2cc1-c1nc2ccccc2[nH]1	0	5	-5	149*	-115	15
O=C(NCc1ccc2c(c1)OCO2)C1CCC(CNS(=O)(=O)c2cccc3nsnc23)CC1 (stereo not given)	-1	-5	-6	-1	35*	1
CCC(C)NC(=O)COC(=O)c1cc([N+](=O)[O-])ccc1Sc1nc(C)cs1 (stereo not given)	-4	0	-2	1	12	51*
CCN(CC)c1ccc(NC(=O)c2c(OC)cccc2OC)c(C)c1	-11	-2	2	1	34*	-2
O=C(CN1CCN(c2ccccn2)CC1)N1N=C(c2cc3ccccc3o2)CC1c1ccco1 (stereo not given)	.	.	-9	.	.	.
O=C(N[C@H]1CC1c1ccccc1)c1ccc([N+](=O)[O-])cc1 (stereo not given in full)	-22	1	3	-2	33*	-13
COc1ccccc1-c1cc(=O)c2cc(NS(=O)(=O)c3ccc(C)cc3)ccc2o1	.	.	-1	.	.	.
CCN(CC)C(=O)C1=C(C)NC(=S)NC1c1ccc(C)s1 (stereo not given)	-5	0	-8	2	13	-2
O=Nc1c(O)ccc2cc(S(=O)(=O)O)ccc12	.	?	44	.	.	100*
COc1ccc(-c2cc(=O)c3cc(OC(=O)C(C)(C)C)ccc3o2)cc1	.	.	-32*	.	.	.
CN1CCc2c(sc3ncn4nc(CSc5nc6ccccc6o5)nc4c23)C1	.	.	4	.	.	.
CSc1cccc(NC(=O)CN(c2cccc(C)c2)S(C)(=O)=O)c1	-9	0	0	1	30*	-9
Cc1cc2c(s1)CCc1cc(C(=O)NC3CCCCC3)sc1-2	.	.	11	.	.	.
COc1ccc(CNC(=O)C(C)OC(=O)c2cccs2)cc1 (stereo not given)	33*	-4	-14	0	-3	1
SMILES	D2 PAM-1	D2 ag-1	LDHA inh	D2 ag-2	D2 antagonist	D2 PAM-2
CCNC(=O)NC(=O)CN(Cc1ccc(C)cc1)C1CC1	.	.	5	.	.	.
COc1ccc(/C=C/CN2CCCC(CCC(=O)NCc3ccc(F)c(F)c3)C2)cc1 (stereo not given)	-15	-1	-5	0	-45	-15
Cc1nc2cc(NC(=O)c3cccc(S(C)(=O)=O)c3)ccc2o1	-17	-1	1	0	33*	-6
Cn1cccc1-c1cc(C(=O)N/N=C/c2ccc([N+](=O)[O-])cc2)[nH]n1	-6	-5	-7	0	10	-4
NC(=O)c1cccnc1	-10	-7	-13	2	40*	-14
N#Cc1c(C(F)(F)F)cc(-c2ccccc2Cl)[nH]c1=O	2	2	0	1	44*	5
CCOc1ccccc1N1C(=O)CC(Sc2ncccc2C(=O)O)C1=O (stereo not given)	-11	-1	-9	0	36*	5
COc1ccc(CCn2c(C)nc3c(c(=O)c4ccccc4n3C)c2=O)cc1	25	2	-4	3	49*	-17
Nc1nnnn1/N=C/c1ccc(Br)cc1	.	14	-11	.	.	-1
CC1CCN(CC(=O)NC2CCCCC2)CC1	-13	1	-5	34*	16	-3
CCCOc1ccc(NC(=O)c2c(-c3ccccc3)noc2C)cc1	-7	-6	-3	0	1	1
COc1ccc(CNCC(=O)O)cc1	.	.	1	.	.	.
O=C(O)CCCc1c(-c2ccccn2)[nH]c2ccccc12	.	.	1	.	.	.
CC(C(=O)Nc1ccc(F)c(F)c1)N1CCN(C)CC1 (stereo not given)	-7	-4	-30*	0	2	-11
O=C(CN1CCSC1=O)N1CCN(S(=O)(=O)c2ccc(Cl)cc2)CC1	10	-3	1	0	7	-11
COc1ccccc1NC(=O)NCC1(N(C)C)CCCCC1	-17	-4	-7	0	59*	-16
O=C(C1=Cc2sc3c(c2CS1)CCCC3)N1CCCCC1	.	.	3	.	.	.
CCN1CCN(Cc2c(OC)ccc3ccccc23)CC1	.	-3	0	3	-16	-20
CCCCc1cc(=O)oc2cc(C)cc(OCC(=O)NCCN3CCOCC3)c12	-23	-2	-3	0	-26	-11
CN(C(=O)COC(=O)C12CC3CC(CC(C3)C1)C2)c1c(N)n(Cc2ccccc2)c(=O)[nH]c1=O	6	-3	-12	0	47*	-12
COc1cc2[nH]c(C(=O)Nc3ccc(F)cc3)cc2c(OC)c1OC	-20	.	.	-1	89*	.
CC(C)Oc1ccc(C(=O)Oc2ccc(C#N)cc2)cc1	.	.	3	.	.	.
CC(C)(C)OC(=O)N1CC=C2C(C#N)=C(N)C(C#N)(C#N)C(c3cccs3)C2C1 (stereo not given)	0	-5	-2	1	5	-22
CC1=CCC(C(=O)O)C(C(=O)NC2CCCCC2)C1 (stereo not given)	20	1	-2	2	45*	-4
CCCn1cnc2c(N)c(C)c(C)cc21	8	-1	8	1	32*	-5
O=C(CCN1CCN(CCO)CC1)Nc1ccc(OCc2ccccc2)cc1	15	-1	-1	-1	14	1
COc1cccc(-c2csc(N3CCN(C(=S)Nc4cccc(C)c4)CC3)n2)c1	15	-5	-7	-1	86*	-15
